Screening data: PubChem, National Center for Advancing Translational Sciences (NCATS)
D1 antagonist – Antagonist of Human D 1 Dopamine Receptor: qHTS; D(1A) dopamine receptor (Homo sapiens), P21728; HEK293 TREx D1 cells, calcium flux, dopamine EC80; active compounds read low; activity change, negative = inhibition, % at 10 µM; 360,000 tested, 3.2% active; in the data active = activity change below about -30%; also: % is scaled to controls: 0 for no effect and ±100 for the full control effect
Target sequence (P21728 whole entry, looked up): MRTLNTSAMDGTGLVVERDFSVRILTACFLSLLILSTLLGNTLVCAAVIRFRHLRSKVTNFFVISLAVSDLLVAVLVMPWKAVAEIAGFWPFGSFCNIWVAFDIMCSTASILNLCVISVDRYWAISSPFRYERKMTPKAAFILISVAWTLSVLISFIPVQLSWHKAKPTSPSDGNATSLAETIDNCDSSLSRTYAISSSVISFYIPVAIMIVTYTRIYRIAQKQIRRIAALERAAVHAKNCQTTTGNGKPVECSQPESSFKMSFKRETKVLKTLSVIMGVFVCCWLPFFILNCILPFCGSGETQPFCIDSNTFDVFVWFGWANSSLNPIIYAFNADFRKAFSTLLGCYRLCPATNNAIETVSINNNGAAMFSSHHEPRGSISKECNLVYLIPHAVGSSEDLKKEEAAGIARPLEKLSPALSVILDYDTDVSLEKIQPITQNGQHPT
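Allosteric or orthosteric antagonism assessed as attenuation of the calcium response to EC80 dopamine, added 180 s after compound, in induced HEK293 Trex D1 cells loaded with no-wash calcium dye.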
Glioma ERSR ind – qHTS for Inducers of the Endoplasmic Reticulum Stress Response (ERSR) in Human Glioma: qHTS; U87-MG GRP78 promoter luciferase reporter, 16 h; AID 602332, 2012; 420,000 tested, 0.02% active; Potency, µM, inactives show at the top dose activation, hits mostly activators; active = well fitted activation curve with a large enough effect; also: potency is read from the fitted curve at half-maximal effect; series mostly up to about 76 µM; % of control where 0% means no effect; nearly all actives have a fitted effect of over 35% in size
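ERSR induction read as luciferase luminescence (Bright-Glo, 10 min at room temperature) in stably transfected human U87-MG glioma cells exposed to compounds for 16 h, using GRP78 as sensor.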
TRHR ag – qHTS for Small Molecule Agonists and Allosteric Enhancers of Human TRH Receptor: Primary Screen for Agonists; Thyrotropin-releasing hormone receptor (Homo sapiens), P34981; TRHR cells, calcium flux fluo-8, FDSS agonist mode; activation, % at 2 µM; 360,000 tested, 0.18% active; AID 493084, 2011; also: 0% is about no effect
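Agonist-mode FDSS calcium read (Ex 480/Em 530, 1 s cycles) in 1536-well TRHR cells with fluo-8 dye, after 10-cycle baseline and 23 nL compound addition; TRH at EC20 (10 nM final) added afterwards for the enhancer phase.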
TRHR PAM – qHTS for Small Molecule Agonists and Allosteric Enhancers of Human TRH Receptor: Primary Screen for Enhancers. 360,000 tested, 0.66% active. enhancement, % at 2 µM. TRHR cells, fluo-8 calcium fluorescence, EC20 TRH enhancement; in the data active = enhancement above about 30%; also: 0% is about no effect
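TRHR-expressing cells loaded with fluo-8 calcium dye were read kinetically (ex 480/em 530) during compound addition, then stimulated with an EC20 of TRH (10 nM final). Enhancement of the Gq-mediated intracellular calcium response was scored.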
D1 agonist – Allosteric Agonists of the Human D1 Dopamine Receptor: qHTS; activation, % at 2 µM; AID 504660, 2011; HEK293 T-REx D1 cells, calcium flux, agonist mode; D(1A) dopamine receptor (Homo sapiens), P21728; 360,000 tested, 1% active; also: 0% is about no effect
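Tetracycline-induced HEK293 TREx D1 cells, force-coupled to calcium signalling, were dye-loaded with a no-wash calcium kit. Compound was pin-added after a 10 s baseline. Fluorescence was read kinetically at 1 cycle/s for 180 s, with calcium rises flagged as agonism.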
D1 potentiator – Potentiators of Human D1 Dopamine Receptor: qHTS | D(1A) dopamine receptor (Homo sapiens), P21728 | HEK293 TREx D1 cells, calcium flux, dopamine EC20 potentiation | potentiation, % at 10 µM | 360,000 tested, 0.036% active; in the data active = potentiation above about 30%; also: 0% is about no effect
* marks the source's active call; other numbers are inactive results; u = inconclusive; x = no result given; ! = not confirmed by another sample. Sampled rows, rich in hits. Any-hit rate of the full collection: about 4%. Rule as the data show it, unless noted: active = activation above about 30%; inactive = the rest.

SMILES	D1 antagonist	Glioma ERSR ind	TRHR ag	TRHR PAM	D1 agonist	D1 potentiator
O=C(COC(=O)Cc1ccccc1)NC12CC3CC(CC(C3)C1)C2	10	-1%	0	-2	-1	0
CN1CCN(c2nc(Cl)ncc2F)CC1	-32*	-7%	1	-2	4	-11
Cc1ccc(N2C(=O)/C(=C/N3CCN(C(=O)c4ccco4)CC3)C(=O)NC2=S)cc1C	-35*	3%	1	-1	1	-6
CN1C[C@H](CO)C=C2c3cccc4[nH]cc(c34)C[C@H]21	-76*	-2%	-1	2	23	-5
COc1cc(/C=C/C(=O)c2c(O)n(CCc3ccccc3)c(=O)[nH]c2=O)ccc1O	9	8%	0	7	42*	0
COC(=O)C(O)(c1ccc(NC(=O)NC2CCCCC2)cc1)C(F)(F)F (stereo not given)	-8	9%	0	5	5	-1
Fc1ccc(CCNCc2ccc(Br)cc2)cc1	2	-5%	0	4	33*	4
Nc1ccc2cc(Br)ccc2c1	-31*	3%	0	1	1	-3
CCC1(CC)C(=O)N(C)C(=O)NC1=NC	-35*	-4%	0	1	0	6
CCC(=O)O[C@@](Cc1ccccc1)(c1ccccc1)[C@H](C)CN(C)C	x	-3%	x	x	x	x
NCC(=O)c1ccc2ccccc2c1	x	-4%	x	x	x	x
CN1C(=O)C(=Cc2ccc(OCC(=O)Nc3ccccc3)cc2)C(=O)N(C)C1=O	-34*	-2%	0	-1	4	-1
CCOc1cccc(CNCCc2c(C)[nH]c3ccc(OC(F)(F)F)cc23)c1O	-20	-7%	-2	3	117*	-2
CCN(CC)c1ccc(/C=C2\C(=O)NC(=S)N(c3ccc(OC)cc3OC)C2=O)o1	x	0%	x	x	x	x
COC(=O)C1=C(c2cccc3c2S(=O)(=O)c2ccccc2-3)C[C@@H]2CC[C@H]1N2C(=O)N1CCc2cc(OC)c(OC)cc2C1	-48*	-3%	0	2	4	-3
CN1CCN(c2cc([N+](=O)[O-])ccc2Cl)CC1	-51*	-5%	0	0	1	-6
Nc1cc(Cl)c2nonc2c1[N+](=O)[O-]	-32*	-15%	1	-3	1	0
COc1ccc(-c2nc(CN3C(=O)CN=C(c4ccccc4)c4ccccc43)c(C)o2)cc1OC	-31*	4%	-1	-1	4	-4
Cc1cnc2c(C(=O)O)c(Cl)ccc2c1	x	-2%	x	x	x	x
CCOP(=O)(OCC)C(NC(=O)c1ccccc1)C(Cl)(Cl)Cl (stereo not given)	-8	-5%	0	-6	3	-4
C[C@H]1[C@@H]2Cc3ccc(O)cc3[C@]1(C)CCN2CCc1ccccc1	x	-4%	x	x	x	x
Nc1ccc(Br)cc1	x	2%	x	x	x	x
NC(=O)c1ccsc1NC(=O)COC(=O)Cc1ccccc1	-32*	-2%	0	10	17	-6
Fc1ccc(NC2=NCCS2)cc1Cl	0	-5%	0	-3	-1	-2
Cc1cccc(NP(=O)(Oc2ccccc2F)Oc2ccccc2F)c1	7	-5%	0	2	8	1
SMILES	D1 antagonist	Glioma ERSR ind	TRHR ag	TRHR PAM	D1 agonist	D1 potentiator
Cc1ccc(C2=NCC(=O)N(CC(=O)N3CCCCC3)c3sc(C)c(C)c32)cc1	-10	-5%	1	30*	-2	1
Cc1cc(/C=C/c2ccnc3ccccc23)ccc1N(CCCl)CCCl	x	3%	x	x	x	x
CC(=O)OCC[N+](C)(C)C	17	-1%	36*	-4	46*!	2
COc1ccc(N2C(=O)NC(=O)/C(=C\c3cn(C)c4ccccc34)C2=O)cc1	-11	0%	16	9	54*	0
Nc1nc(N)nc(NC2CC2)n1	x	-2%	x	x	x	x
NC(=Nc1ccccc1)Nc1ccccc1	-26	u	96*	7	90*	-1
COc1ccc2[nH]cc(CCN=C(N)N)c2c1	-19	-3%	0	36*	2	-6
CCOc1cccc(N2C(=O)/C(=C/c3ccco3)C(=O)NC2=S)c1	7	-3%	1	34*	-1	-3
CN1CCN(c2ccc([N+](=O)[O-])cc2Cl)CC1	-13	2%	0	-2	3	-3
O=C(Nc1cccc(C(=O)Nc2cc(C(=O)Nc3ccc([S+](=O)([O-])[O-])c4cc([S+](=O)([O-])[O-])cc(SOOO)c34)ccc2F)c1)Nc1cccc(C(=O)Nc2cc(C(=O)Nc3ccc([S+](=O)([O-])[O-])c4cc([S+](=O)([O-])[O-])cc([S+](=O)([O-])[O-])c34)ccc2F)c1	x	-3%	x	x	x	x
OC(COCc1ccc(Cl)cc1)CN1CC=C(c2ccccc2)CC1 (stereo not given)	-8	-2%	-1	10	29	-6
COC(=O)C1=C(c2cccc(C#N)c2)C[C@@H]2CC[C@H]1N2C(=O)N1CCCCC1	-37*	4%	0	0	1	-2
COc1ccccc1N1CCN(CCc2ccccc2)CC1	-47*	-2%	0	5	3	-7
O=C(Cn1ncc2c3ccccc3n(Cc3cccc(Cl)c3)c2c1=O)N1CCC2(CC1)OCCO2	1	-1%	1	4	7	6
